Consider 10 compounds from PubChem BioAssay (EPA / NIEHS).

The nature of assay [1]: CCTE_Deisenroth_5AR_NBTE_donor: CCTE's 5alpha-reductase NanoBRET Target Engagement Assay […], Deisenroth Lab (AID 2284319). Conditions: actives raise or lower the signal. The procedure, abridged:
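HEK293T cells transiently expressing SRD5A2-NanoLuc, exposed 5 h to chemicals (8 points, 10 nM - 29.9 uM), with testosterone tracer for the final 2 h. Donor luminescence at 460 nm read after Nano-Glo substrate plus extracellular NanoLuc inhibitor; bidirectional fit versus DMSO.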
In general terms: BRET reads energy transfer from a luciferase to a nearby fluorophore.

Assay [2] can be described thus: CCTE_Deisenroth_5AR_NBTE_acceptor: CCTE's 5alpha-reductase NanoBRET Target Engagement Assay - Autofluorescence Screen, Deisenroth Lab (AID 2284321).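 Also: compound fluorescence in the acceptor channel under 460 nm excitation flags autofluorescence artifacts.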 Conditions: actives raise or lower the signal. In outline:
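Chemicals diluted to a nominal 100 uM in DMSO were scanned at 460 nm excitation. Samples were read in three independent runs (n=3). Gain or loss of acceptor signal was fitted relative to DMSO.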

The test system of another assay is SRD5A2 (gene 6716). The assay is described as follows: CCTE_Deisenroth_5AR_NBTE_ratio: CCTE's 5alpha-reductase NanoBRET Target Engagement Assay - Ratio, Deisenroth Lab (AID 2284322). As to conditions: actives raise or lower the signal. The procedure, abridged: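 HEK293T cells transiently expressing an SRD5A2-NanoLuc fusion (20 h post-transfection) were exposed to test chemical (10 nM - 29.9 uM, 8 points) for 3 h, then testosterone tracer for a further 2 h. Acceptor/donor BRET ratio was fitted bidirectionally against DMSO baseline.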

Assay [3] in a line: VALA_TUBHUV_Antagonist_TubuleLength: VALA Sciences human Umbilical Vein Endothelial Tubule Formation (TUBHUV) Antagonism Assay (AID 2284325; active = hit-call score of the fitted dose curve at least 0.9, where 1 is the maximum). The procedure, abridged:
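Tubule length was imaged via CD31 immunofluorescence after a further 3-day compound exposure in 10 ng/ml VEGF, following 3-day pre-culture of HUVEC with HDF at 1:3. Vehicle 0.1% DMSO; suramin (100 uM) inhibition control.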

A short description of assay [4]: VALA_TUBIPS_Antagonist_CellCount: Viability Assessment in the VALA Sciences human iPS-derived Endothelial Tubule Formation (TUBIPS) Antagonism Assay (AID 2284335; active = hit-call score of the fitted dose curve at least 0.9, where 1 is the maximum). As to the method:
(§1) VALA_TUBIPS_Agonist is a cell-based, multiplexed assay that uses human iPS-derived endothelial cells (iPSC). Measurements were taken 72 hours after chemical dosing in a 96-well plate.VALA_TUBIPS_Antagonist_CellCount is the one of two assay components measured from the VALA_TUBIPS_Antagonist assay. It is designed to make measurements of viability, a form of viability reporter, as detected with fluorescence intensity signals by HCS Fluorescent Imaging technology. Data from the assay component VALA_TUBIPS_Antagonist_CellCount was analyzed at the endpoint, VALA_TUBIPS_Antagonist_CellCount, in the positive analysis fitting direction relative to DMSO as the negative control and baseline of activity. Using a type of viability reporter, loss-of-signal activity can be used to understand viability. To generalize the intended target to other relatable targets, this assay endpoint is annotated to the cell cycle intended target family, where the subfamily is cell count.
(§2) […]

The nature of assay [5]: VALA_MIGHUV1_ScratchOnly_WoundArea: VALA Sciences human Umbilical Vein Endothelial Cell Migration (MIGHUV) Assay, Area of Scratch Wound Inhibited Recovery (AID 2284336; active = hit-call score of the fitted dose curve at least 0.9, where 1 is the maximum). In outline:
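Wound area remaining after 24 h recovery imaged by Hoechst nuclear fluorescence in scratched HUVEC cultures, chemicals added within 30 min of scratching across a 6-point series. Gain of signal fitted against 0.1% DMSO; cytochalasin D positive control.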

Assay [6] in a line: VALA_TUBIPS_Agonist_CellCount: Viability Assessment in the VALA Sciences human iPS-derived Endothelial Tubule Formation (TUBIPS) Agonism Assay (AID 2284338; active = hit-call score of the fitted dose curve at least 0.9, where 1 is the maximum). As to the method:
as §1, with “plate.VALA_TUBIPS_Agonist_CellCount” for “plate.VALA_TUBIPS_Antagonist_CellCount”, “VALA_TUBIPS_Agonist” for “VALA_TUBIPS_Antagonist”, “VALA_TUBIPS_Agonist_CellCount” for “VALA_TUBIPS_Antagonist_CellCount”, “VALA_TUBIPS_Agonist_CellCount,” for “VALA_TUBIPS_Antagonist_CellCount,”
as §2

The test system of another assay is SERPINA7 (gene 6906). The experiment in a line: CCTE_GLTED_hTBG: CCTE's human Thyroxine-binding Globulin (TBG) Inhibition Assay, Great Lakes Toxicology and Ecology Division (GLTED) Lab (AID 2284343; active = hit-call score of the fitted dose curve at least 0.9, where 1 is the maximum;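 also: active chemicals lower fluorescence versus DMSO baseline by displacing probe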). In outline:
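Human thyroxine-binding globulin was exposed to each chemical for 2 hours, during which the ANSA probe could be displaced. Fluorescence was then measured at 380/475 nm, and loss of signal was analysed relative to DMSO.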

The test system of assay [7] is Brachyury (BRA) Protein Expression, Deisenroth Lab, TBXT (gene 6862). The experiment in a line: CCTE_Deisenroth_DEVTOX-GLR_legacy_Bra: (Legacy) CCTE's DevTox GLR-Endo Assay Evaluation of Brachyury (BRA) Protein Expression, Deisenroth Lab (AID 2284329). In outline: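 Readout: percent Bra+ cells by high-content fluorescence imaging, Bra+ meaning mean intensity 5x BMAD over pluripotent control median. RUES2-GLR cells dosed twice over 48 h differentiation; DMSO-control median subtracted before concentration-response fitting.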

Assay [8] in a line: CCTE_Deisenroth_DEVTOX-GLR_legacy_CellCount: (Legacy) Viability Assessment in CCTE's DevTox GLR-Endo Assay, Deisenroth Lab (AID 2284331). As to conditions: actives raise or lower the signal. The procedure, abridged: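 Human pluripotent RUES2-GLR cells differentiated 48 h with two 24-h-interval exposures, 10-point 1 nM–200 uM series, 0.2% DMSO. Fixed nuclei counted by high-content imaging (5 fields/well); bidirectional fit vs DMSO, n≥4.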

A short description of assay [9]: IUF_NPC1_cytotoxicity_72hr: Cytotoxicity Assessment at 72 hours in the Leibniz Research Institute for Environmental Medicine (IUF) Neural Progenitor Cell Proliferation Assay (NPC1) (AID 2284332; active = hit-call score of the fitted dose curve at least 0.9, where 1 is the maximum;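 also: rising LDH signal means more cytotoxicity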). The procedure, abridged: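 Membrane-integrity loss is scored from LDH released into the medium, detected as resorufin fluorescence, with activity fitted upward relative to baseline. Test material stays on human fetal-derived progenitor spheres for 72 h.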

In assay [10] the test system is SRY-box transcription factor 17 (SOX17) Protein Expression, Deisenroth Lab, SOX17 (gene 64321). The assay is described as follows: CCTE_Deisenroth_DEVTOX-GLR_legacy_Sox17: (Legacy) CCTE's DevTox GLR-Endo Assay Evaluation of SRY-box transcription factor 17 (SOX17) Protein Expression, Deisenroth Lab (AID 2284341). As to conditions: actives raise or lower the signal. In outline:
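RUES2-GLR human pluripotent cells differentiated toward endoderm for 48 h, dosed twice at 24 h intervals (1 nM–200 uM, 10 points). Imaging gives % SOX17+ cells (intensity >5x BMAD above pluripotent control median); bidirectional fit versus 0.2% DMSO.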

A short description of assay [11]: CCTE_Mundy_HCI_iCellGluta_NOG_NeuriteCount: CCTE's Neurite Outgrowth Assay in iCellGluta cells for Neurite Count, Mundy Lab (AID 2284342; active = hit-call score of the fitted dose curve at least 0.9, where 1 is the maximum;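 also: chemical exposure about 48 hours starting 2 hours after plating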).
Assay [12] has as its system SRY-box transcription factor 2 (SOX2) Protein Expression, Deisenroth Lab, SOX2 (gene 6657). The assay is described as follows: CCTE_Deisenroth_DEVTOX-GLR_legacy_Sox2: (Legacy) CCTE's DevTox GLR-Endo Assay Evaluation of SRY-box transcription factor 2 (SOX2) Protein Expression, Deisenroth Lab (AID 2284346). In outline: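 Read-out: fraction of Sox2+ cells by high-content fluorescence imaging of fixed RUES2-GLR cells after 48 h differentiation with two 24 h-spaced exposures. Positivity cutoff 5x BMAD above endoderm control median; 0.2% DMSO median subtracted.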

In assay [13] the test system is SRY-box transcription factor 17 (SOX17) Protein Expression, Deisenroth Lab, SOX17 (gene 64321). The assay is described as follows: CCTE_Deisenroth_DEVTOX-GLR_Endo_SOX17: CCTE's DevTox GLR-Endo Assay Evaluation of SRY-box transcription factor 17 (SOX17) Protein Expression, Deisenroth Lab (AID 2284413). The procedure, abridged:
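Human RUES2-GLR cells carrying an inducible fluorescent reporter are differentiated in defined media for 48 h and dosed twice, 24 h apart. After fixation and nuclear staining, imaging yields SOX17+ cell percentage relative to 0.2% DMSO-treated differentiated cells.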

Assay [14] has as its system Brachyury (BRA) Protein Expression, TBXT (gene 6862). The assay is described as follows: CCTE_Deisenroth_DEVTOX-GLR_Endo_BRA: CCTE's DevTox GLR-Endo Assay Evaluation of Brachyury (BRA) Protein Expression, Deisenroth Lab (AID 2284417). In outline:
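RUES2-GLR pluripotent cells differentiated 48 h with two chemical exposures 24 h apart, 10-point range 1 nM - 200 uM. Percentage of BRA+ cells per total count by high-content imaging, minus 0.2% DMSO control.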

SMILES strings stand for the structures. Records with an inconclusive call do not appear. The source made the active and inactive calls. The calls were made as follows, unless noted: active = hit-call score of the fitted dose curve at least 0.9, where 1 is the maximum; inactive = score below 0.9.

Broadly, the AC50 is the midpoint of the concentration-response curve, whichever way the signal moves. `O=C1OC(c2ccc(O)cc2)(c2ccc(O)cc2)c2ccccc21`: the compound was classed as inactive in assay [1], in assay [2], in assay [4] and in [6]. Also, the AC50 in the assay with SRD5A2 (gene 6716) is 50 µM (active); in assay [3], 50 µM (active); in [5] it was 75.4 µM (active); in the assay with SERPINA7 (gene 6906), 3.3 µM (active).

Consider `CCN(CC)CCOc1ccc(C(=C(Cl)c2ccccc2)c2ccccc2)cc1`, for which the call (in assay [1]; in assay [2]; in the assay with SRD5A2 (gene 6716)) was inactive.

For the compound `Cc1c(C)c2c(c(C)c1O)CCC(C)(COc1ccc(CC3SC(=O)NC3=O)cc1)O2` (configuration not stated), the result in assay [1] and in assay [2] was inactive. Besides, the AC50 in the assay on SRD5A2 (gene 6716) is 29.7 µM (active); with SERPINA7 (gene 6906), 8.3 µM (active).

Turning to `CCCCCCCCCCCCCCOS(=O)(=O)O`, the call in assay [1] and in assay [2] was inactive. Also, the AC50 in the assay with SRD5A2 (gene 6716) is 26.1 µM (active); in the assay with SERPINA7 (gene 6906), 27.7 µM (active).

In the case of `CC(=O)CC(c1ccccc1)c1c(O)c2ccccc2oc1=O` (configuration not stated), the compound was classed as inactive in assay [7], in assay [8], in assay [9], in assay [10], in assay [11] and in assay [12]. The AC50 with SERPINA7 (gene 6906) was 37.9 µM (active); in [13] it was 100 µM (active); in assay [14], 1.45e-06 µM (active).

`Cc1ccc(-c2cc(C(F)(F)F)nn2-c2ccc(S(N)(=O)=O)cc2)cc1`: the outcome in [4], in assay [5] and in [6] was inactive.

For the compound `O=C1c2c(O)cccc2Cc2cccc(O)c21`, the outcome in assay [1] and in assay [2] was inactive. The AC50 in the assay with SRD5A2 (gene 6716) is 75.5 µM (active); with SERPINA7 (gene 6906), 41.1 µM (active).

As for `O=Cc1ccccc1C=O`, the AC50 in the assay with SERPINA7 (gene 6906) is 8.72 µM (active).

`O=C1NC(=O)C(c2ccccc2)(c2ccccc2)N1`: the result in assay [8], in assay [9], in assay [10], in assay [12] and in [13] was inactive. The results for the AC50 (in the assay on SERPINA7 (gene 6906); in assay [14]) were 17.4 µM (active) and 100 µM (active), respectively.

Regarding `O=C(O)c1[nH]n(-c2ccc(S(=O)(=O)O)cc2)c(=O)c1N=Nc1ccc(S(=O)(=O)O)cc1`, the AC50 in assay [1] was 35 µM (active); in the assay on SRD5A2 (gene 6716) it was 57.5 µM (active); with SERPINA7 (gene 6906), 27.1 µM (active). In assay [2], the outcome was inactive.
